# Experimental data as given in the supplement of paper PMC10849652.
# Of roughly 8,800 targets only a part is listed; those with a hit were picked by preference. About 0.5% of all pairs of compound and target were hits. A number with no mark means an inactive call.
# Compound: O=C(O)c1ccc2c(c1)nc(Nc1cccc(Cl)c1)c1ccncc12 [silmitasertib]
# Assay: log2 fold change, soluble protein after heating vs DMSO (PISA); higher = thermal stabilisation; K562 lysate, 10 uM; active = over 0.2 and 3.5 SD of the protein, either way, in both replicates (recomputed)
# Summary of the method: (§1)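 To prepare the extract, K562 pellets were dounce-homogenised in PBS pH 7.4 with 1 mM MgCl2, giving crude material at 1 mg/mL protein. This was treated with 10 μM compound for 30 min, then heated in aliquots for 3 min over 48°C-58°C before pooling and addition of NP-40 to 0.5% at 4°C. Centrifugation at 21,000xg for 90 min left soluble protein in the supernatant, which TMTpro 16plex LC-MS/MS quantified with equalised channel sums. Results are log-two fold changes in thermal stability compared with solvent controls, from duplicates.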
# Chain of UniProt Q8IVJ1 (Q8IVJ1 whole entry, looked up): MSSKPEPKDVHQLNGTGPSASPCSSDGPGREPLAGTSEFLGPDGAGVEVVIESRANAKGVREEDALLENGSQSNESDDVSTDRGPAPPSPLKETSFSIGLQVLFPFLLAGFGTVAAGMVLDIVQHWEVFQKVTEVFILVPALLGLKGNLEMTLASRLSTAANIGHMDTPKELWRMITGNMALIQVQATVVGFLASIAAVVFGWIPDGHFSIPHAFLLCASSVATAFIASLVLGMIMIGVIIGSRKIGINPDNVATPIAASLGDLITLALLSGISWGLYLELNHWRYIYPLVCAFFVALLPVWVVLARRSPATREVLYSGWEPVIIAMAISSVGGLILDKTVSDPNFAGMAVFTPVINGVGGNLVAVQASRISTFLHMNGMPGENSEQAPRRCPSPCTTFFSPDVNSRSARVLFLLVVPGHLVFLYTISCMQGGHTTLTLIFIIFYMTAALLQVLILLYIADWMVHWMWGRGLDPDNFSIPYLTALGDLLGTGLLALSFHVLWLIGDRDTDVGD
# Chain of UniProt Q9UPR3 (Q9UPR3 whole entry, looked up): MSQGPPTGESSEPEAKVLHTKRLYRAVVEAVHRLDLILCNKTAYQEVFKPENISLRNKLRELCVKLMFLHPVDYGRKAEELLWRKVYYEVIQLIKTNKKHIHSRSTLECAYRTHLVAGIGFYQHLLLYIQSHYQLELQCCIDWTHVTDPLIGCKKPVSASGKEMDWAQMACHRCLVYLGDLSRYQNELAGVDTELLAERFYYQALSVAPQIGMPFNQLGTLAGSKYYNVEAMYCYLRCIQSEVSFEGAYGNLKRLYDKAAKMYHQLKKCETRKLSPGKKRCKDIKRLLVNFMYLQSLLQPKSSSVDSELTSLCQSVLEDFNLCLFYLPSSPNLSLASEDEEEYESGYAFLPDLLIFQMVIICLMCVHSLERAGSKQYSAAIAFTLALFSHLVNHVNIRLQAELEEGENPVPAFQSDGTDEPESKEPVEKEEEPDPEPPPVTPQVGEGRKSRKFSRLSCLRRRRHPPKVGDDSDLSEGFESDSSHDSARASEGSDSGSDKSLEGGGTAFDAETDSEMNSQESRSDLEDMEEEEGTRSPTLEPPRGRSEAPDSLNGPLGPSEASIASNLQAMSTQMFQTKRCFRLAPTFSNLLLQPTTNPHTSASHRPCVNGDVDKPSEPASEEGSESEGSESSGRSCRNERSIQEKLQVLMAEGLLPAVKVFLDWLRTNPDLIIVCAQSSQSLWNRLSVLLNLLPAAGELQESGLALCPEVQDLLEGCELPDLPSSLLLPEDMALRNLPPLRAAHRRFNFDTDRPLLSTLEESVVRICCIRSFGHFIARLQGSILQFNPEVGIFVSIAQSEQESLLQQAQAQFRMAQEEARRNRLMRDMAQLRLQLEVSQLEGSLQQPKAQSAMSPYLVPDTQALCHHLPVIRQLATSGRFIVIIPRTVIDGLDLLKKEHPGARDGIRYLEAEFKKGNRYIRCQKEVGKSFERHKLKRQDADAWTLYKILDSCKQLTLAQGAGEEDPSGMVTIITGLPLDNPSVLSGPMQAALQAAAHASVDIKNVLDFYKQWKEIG
# Chain of UniProt Q9UHW9 (Q9UHW9 whole entry, looked up): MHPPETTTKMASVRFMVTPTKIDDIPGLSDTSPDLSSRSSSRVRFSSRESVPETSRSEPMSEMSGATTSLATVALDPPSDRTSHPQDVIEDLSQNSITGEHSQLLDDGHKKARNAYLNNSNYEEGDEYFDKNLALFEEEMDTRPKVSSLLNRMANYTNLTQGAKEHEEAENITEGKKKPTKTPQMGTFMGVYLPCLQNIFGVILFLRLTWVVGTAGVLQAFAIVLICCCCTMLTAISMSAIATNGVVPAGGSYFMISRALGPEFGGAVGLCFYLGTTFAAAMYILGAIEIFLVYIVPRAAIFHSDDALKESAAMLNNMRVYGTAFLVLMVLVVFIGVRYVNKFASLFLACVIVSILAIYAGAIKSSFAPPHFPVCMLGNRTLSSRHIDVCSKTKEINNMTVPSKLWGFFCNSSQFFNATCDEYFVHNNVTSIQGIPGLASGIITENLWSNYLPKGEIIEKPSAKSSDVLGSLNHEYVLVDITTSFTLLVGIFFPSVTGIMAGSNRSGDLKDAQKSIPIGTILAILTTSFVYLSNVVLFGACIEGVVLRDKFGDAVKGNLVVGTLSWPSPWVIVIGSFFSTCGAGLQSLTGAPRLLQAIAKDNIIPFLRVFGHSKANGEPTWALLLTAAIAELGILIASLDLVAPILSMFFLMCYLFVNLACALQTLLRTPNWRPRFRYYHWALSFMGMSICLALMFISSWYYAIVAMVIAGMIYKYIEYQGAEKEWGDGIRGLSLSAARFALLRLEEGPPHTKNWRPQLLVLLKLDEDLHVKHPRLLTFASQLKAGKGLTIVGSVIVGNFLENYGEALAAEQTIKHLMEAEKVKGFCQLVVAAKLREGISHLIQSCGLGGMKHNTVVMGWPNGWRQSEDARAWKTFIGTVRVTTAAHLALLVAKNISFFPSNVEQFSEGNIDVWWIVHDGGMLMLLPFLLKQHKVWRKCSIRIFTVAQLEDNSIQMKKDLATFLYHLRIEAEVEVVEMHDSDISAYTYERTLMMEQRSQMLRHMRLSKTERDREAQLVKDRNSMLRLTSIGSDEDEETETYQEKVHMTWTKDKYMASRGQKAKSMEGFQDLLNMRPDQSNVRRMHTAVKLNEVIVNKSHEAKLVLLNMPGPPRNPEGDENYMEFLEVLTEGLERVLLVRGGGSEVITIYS
# Chain of UniProt B2RUZ4 (B2RUZ4 whole entry, looked up): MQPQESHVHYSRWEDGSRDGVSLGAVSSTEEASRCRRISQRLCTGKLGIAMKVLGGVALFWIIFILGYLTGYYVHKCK
# Chain of UniProt Q13043 (Q13043 whole entry, looked up): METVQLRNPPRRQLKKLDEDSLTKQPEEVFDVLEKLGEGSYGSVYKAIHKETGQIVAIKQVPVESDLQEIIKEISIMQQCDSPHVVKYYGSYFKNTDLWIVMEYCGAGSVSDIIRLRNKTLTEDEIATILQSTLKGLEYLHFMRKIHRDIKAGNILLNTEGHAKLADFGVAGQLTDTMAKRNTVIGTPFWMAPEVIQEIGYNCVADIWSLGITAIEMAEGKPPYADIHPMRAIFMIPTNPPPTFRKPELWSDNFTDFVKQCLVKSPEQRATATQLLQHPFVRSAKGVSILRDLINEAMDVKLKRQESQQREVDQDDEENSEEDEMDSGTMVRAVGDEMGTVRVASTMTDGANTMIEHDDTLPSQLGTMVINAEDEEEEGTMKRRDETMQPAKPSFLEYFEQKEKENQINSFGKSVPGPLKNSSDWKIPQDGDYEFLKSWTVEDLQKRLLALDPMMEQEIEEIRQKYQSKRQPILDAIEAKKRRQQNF
# Chain of UniProt Q9Y2H1 (Q9Y2H1 whole entry, looked up): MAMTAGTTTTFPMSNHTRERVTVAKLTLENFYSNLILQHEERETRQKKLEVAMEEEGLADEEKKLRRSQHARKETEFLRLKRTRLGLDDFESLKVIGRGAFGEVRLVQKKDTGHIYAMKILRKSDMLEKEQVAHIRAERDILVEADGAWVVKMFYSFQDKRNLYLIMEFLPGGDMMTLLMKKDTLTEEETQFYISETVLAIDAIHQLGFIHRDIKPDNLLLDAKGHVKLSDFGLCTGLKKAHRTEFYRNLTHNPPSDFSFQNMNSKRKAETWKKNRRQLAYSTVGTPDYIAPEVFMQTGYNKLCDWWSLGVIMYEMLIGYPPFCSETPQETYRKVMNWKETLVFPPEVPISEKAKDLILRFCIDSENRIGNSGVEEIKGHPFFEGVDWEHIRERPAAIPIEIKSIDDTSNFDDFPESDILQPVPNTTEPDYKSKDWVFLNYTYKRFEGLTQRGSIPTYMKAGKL
# Chain of UniProt Q9HBR0 (Q9HBR0 whole entry, looked up): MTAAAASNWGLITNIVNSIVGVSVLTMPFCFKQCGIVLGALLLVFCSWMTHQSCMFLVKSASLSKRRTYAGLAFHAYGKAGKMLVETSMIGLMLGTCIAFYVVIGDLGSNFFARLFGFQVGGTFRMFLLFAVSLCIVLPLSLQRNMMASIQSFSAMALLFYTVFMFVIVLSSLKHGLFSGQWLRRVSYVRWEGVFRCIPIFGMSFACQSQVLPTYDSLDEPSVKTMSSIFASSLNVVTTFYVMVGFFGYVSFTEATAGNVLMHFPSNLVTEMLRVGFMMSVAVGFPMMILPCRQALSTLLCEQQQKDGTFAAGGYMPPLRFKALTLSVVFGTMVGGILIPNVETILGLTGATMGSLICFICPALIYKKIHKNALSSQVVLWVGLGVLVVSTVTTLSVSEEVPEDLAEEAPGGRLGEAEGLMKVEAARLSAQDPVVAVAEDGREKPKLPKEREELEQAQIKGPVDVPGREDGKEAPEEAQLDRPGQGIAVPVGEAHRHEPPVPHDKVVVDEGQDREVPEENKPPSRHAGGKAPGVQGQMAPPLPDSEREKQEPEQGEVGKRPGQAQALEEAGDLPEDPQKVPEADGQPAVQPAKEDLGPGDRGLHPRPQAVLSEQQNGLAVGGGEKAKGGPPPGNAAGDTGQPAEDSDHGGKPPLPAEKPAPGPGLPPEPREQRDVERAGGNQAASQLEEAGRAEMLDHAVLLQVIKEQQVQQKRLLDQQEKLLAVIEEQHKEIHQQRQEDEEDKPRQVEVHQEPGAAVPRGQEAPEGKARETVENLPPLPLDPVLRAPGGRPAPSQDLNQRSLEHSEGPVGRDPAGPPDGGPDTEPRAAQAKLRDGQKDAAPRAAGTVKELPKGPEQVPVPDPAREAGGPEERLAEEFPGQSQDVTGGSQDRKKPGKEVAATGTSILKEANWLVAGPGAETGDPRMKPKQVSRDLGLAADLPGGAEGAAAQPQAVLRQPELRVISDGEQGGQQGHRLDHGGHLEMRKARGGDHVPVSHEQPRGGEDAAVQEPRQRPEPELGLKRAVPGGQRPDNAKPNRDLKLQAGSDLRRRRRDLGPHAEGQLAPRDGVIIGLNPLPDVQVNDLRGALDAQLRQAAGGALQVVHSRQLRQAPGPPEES
# Chain of UniProt Q8NHG7 (Q8NHG7 whole entry, looked up): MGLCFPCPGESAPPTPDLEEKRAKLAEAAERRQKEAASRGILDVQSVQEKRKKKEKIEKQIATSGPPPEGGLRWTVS
row,Target,log2 fold change
1,SH3GL3 isoform 3 (UniProt Q99963),0.028
2,SLC38A10 (UniProt Q9HBR0),-0.013
3,SLC12A6 isoform 2 (UniProt Q9UHW9),-0.03
4,SYK (UniProt P43405),0.053
5,SLC39A13 (UniProt Q96H72),-0.092
6,SPR (UniProt P35270),0.308
7,SHB (UniProt Q15464),0.117
8,SPIRE1 (UniProt Q08AE8),-0.02
9,SZT2 (UniProt Q5T011),-0.081
10,SRC isoform 2 (UniProt P12931),-0.069
11,SMIM1 (UniProt B2RUZ4),-0.076
12,SVIP (UniProt Q8NHG7),-0.041
13,SMG5 (UniProt Q9UPR3),-0.024
14,SRGN (UniProt P10124),-0.123
15,SLC41A1 (UniProt Q8IVJ1),-0.063
16,SNRPD2 (UniProt K7EJB5),0.056

row,Target,log2 fold change
1,STK17B (UniProt O94768),0.807 (active)
2,SLC16A1 (UniProt P53985),-0.012
3,SMC3 (UniProt Q9UQE7),-0.009
4,STARD3 isoform 3 (UniProt Q14849),0.047
5,STAU1 (UniProt O95793),0.017
6,STAU1 isoform 3 (UniProt O95793),-0.103
7,SMARCA4 isoform 4 (UniProt P51532),-0.198
8,STK4 (UniProt Q13043),0.024
9,SSX5 isoform 2 (UniProt O60225),0.091
10,SNAPC2 (UniProt Q13487),-0.122
11,STK38L (UniProt Q9Y2H1),0.184
12,"SNX6, A0A0A0MRI2",0.018
13,SMPD2 (UniProt O60906),-1.47 (active)
14,SIX5 (UniProt Q8N196),-0.011
15,SNAP23 isoform 2 (UniProt O00161),-0.028

# Compound: O=C1NC(=O)C(c2cnc3ccccn23)=C1c1cn2c3c(cc(F)cc13)CN(C(=O)N1CCCCC1)CC2
# Assay: as above
# Summary of the method: as §1
row,Target,log2 fold change
1,SH3GL3 isoform 3 (UniProt Q99963),0.01
2,SLC38A10 (UniProt Q9HBR0),0.08
3,SLC12A6 isoform 2 (UniProt Q9UHW9),-0.064
4,SPA17 (UniProt Q15506),0.022
5,SYK (UniProt P43405),0.016
6,SPR (UniProt P35270),0.219
7,SHB (UniProt Q15464),0.044
8,SPIRE1 (UniProt Q08AE8),-0.129
9,SMIM1 (UniProt B2RUZ4),0.12
10,SURF2 (UniProt Q15527),0.04
11,SVIP (UniProt Q8NHG7),-0.013
12,SMG5 (UniProt Q9UPR3),0.024
13,SRGN (UniProt P10124),-0.087
14,SLC41A1 (UniProt Q8IVJ1),-0.37 (active)
15,TAF11 (UniProt Q15544),0.05
16,SNRPD2 (UniProt K7EJB5),-0.1
17,STK17B (UniProt O94768),0.052

row,Target,log2 fold change
1,SLC16A1 (UniProt P53985),-0.01
2,SIN3B (UniProt O75182),0.559
3,STK26 isoform 3 (UniProt Q9P289),0.014
4,TAF1B (UniProt Q53T94),-0.044
5,SMC3 (UniProt Q9UQE7),-0.017
6,STARD3 isoform 3 (UniProt Q14849),0.03
7,STAU1 (UniProt O95793),-0.009
8,STAU1 isoform 3 (UniProt O95793),-0.156
9,SMARCA4 isoform 4 (UniProt P51532),0.119
10,STK4 (UniProt Q13043),0.041
11,SNAPC2 (UniProt Q13487),-0.086
12,STK38L (UniProt Q9Y2H1),0.022
13,SPAG1 (UniProt Q07617),-0.061
14,TAOK2 (UniProt Q9UL54),-0.051
15,"SNX6, A0A0A0MRI2",0.015
16,SIX5 (UniProt Q8N196),-0.097

# Compound: c1cn2cc(-c3ccc4cn[nH]c4c3)nc(Nc3ccc(N4CCOCC4)cc3)c2n1 [entospletinib]
# Assay: as above
# Summary of the method: as §1
row,Target,log2 fold change
1,SH3GL3 isoform 3 (UniProt Q99963),0.01
2,SLC38A10 (UniProt Q9HBR0),0.024
3,SLC12A6 isoform 2 (UniProt Q9UHW9),-0.114
4,SPA17 (UniProt Q15506),-0.025
5,SYK (UniProt P43405),-0.079
6,SPR (UniProt P35270),0.003
7,SPIRE1 (UniProt Q08AE8),0.076
8,SZT2 (UniProt Q5T011),-0.1
9,SRC isoform 2 (UniProt P12931),-0.111
10,SMIM1 (UniProt B2RUZ4),0.042
11,SURF2 (UniProt Q15527),0.049
12,SVIP (UniProt Q8NHG7),-0.012
13,SMG5 (UniProt Q9UPR3),-0.023
14,SRGN (UniProt P10124),-0.013
15,SLC41A1 (UniProt Q8IVJ1),0.007
16,TAF11 (UniProt Q15544),-0.073
17,SNRPD2 (UniProt K7EJB5),-0.004

row,Target,log2 fold change
1,SLC16A1 (UniProt P53985),0.012
2,SIN3B (UniProt O75182),-0.089
3,STK26 isoform 3 (UniProt Q9P289),0.116
4,TAF1B (UniProt Q53T94),-0.026
5,SMC3 (UniProt Q9UQE7),0.012
6,STARD3 isoform 3 (UniProt Q14849),-0.025
7,STAU1 (UniProt O95793),0.009
8,SMARCA4 isoform 4 (UniProt P51532),-0.083
9,STK4 (UniProt Q13043),0.047
10,SSX5 isoform 2 (UniProt O60225),-0.035
11,STK38L (UniProt Q9Y2H1),0.043
12,TAOK2 (UniProt Q9UL54),0.01
13,"SNX6, A0A0A0MRI2",0.003
14,SMPD2 (UniProt O60906),0.058
15,TARDBP (UniProt K7EN94),-0.166
16,SNAP23 isoform 2 (UniProt O00161),-0.329
